Assay results published in PubChem BioAssay (NCI).
The panel holds about 83,000 compounds, 20% with a hit somewhere; the sample as a whole holds those more often.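 Cells were grown in 96-well plates and exposed to the test compound at a single concentration for 48 hours; results are reported as percent growth, with values below 10 considered active.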 A number with no mark means an inactive call. Active and inactive are the calls of the source.

How the values were obtained:
Test in all cases: NCI-60 one-dose screen, 48 h (100 = growth as untreated, 0 = no growth, -100 = all killed)
Conditions in all cases: 10 µM unless noted
NCI-H226 lung = test system: NCI-H226 lung
NCI-H322M lung = test system: NCI-H322M lung
HOP-62 NSCLC = test system: HOP-62 NSCLC
NCI-H460 lung = test system: NCI-H460 lung
HOP-92 NSCLC = test system: HOP-92 NSCLC
NCI-H522 lung = test system: NCI-H522 lung
A549/ATCC NSCLC = test system: A549/ATCC NSCLC
786-0 renal = test system: 786-0 renal
COLO 205 colon = test system: COLO 205 colon

Row | Compound | growth (NCI-H226 lung) | growth (NCI-H322M lung) | growth (HOP-62 NSCLC) | growth (NCI-H460 lung) | growth (HOP-92 NSCLC) | growth (NCI-H522 lung) | growth (A549/ATCC NSCLC) | growth (786-0 renal) | growth (COLO 205 colon)
1 | Nc1c(C(=O)Nc2cccc3c2OCCO3)sc2nc3c(cc12)C(=O)CCC3 | 27.9% | 45.3% | 46% | 8.5% (active) | 107% | 2.24% (active) | 37.7% | 44.5% | -3.5% (active)
2 | O=c1c2cccc3c(Nc4ccccn4)ccc(c32)c2nc3ccccc3n12 |  | 74.5% | 67.8% | 52.7% | 54.9% | 56.6% | 70.9% | 88.4% | 71%
3 | Cn1cc(-c2nc(-c3c[nH]c4ccccc34)cs2)c2cccnc21 | 65.9% | 58.9% | 33.3% | 16.8% | 30.4% | -3.47% (active) | 34.2% | 64.9% | -2.81% (active)
4 | c1ccc(-c2nc(N3CCOCC3)c3c4c(sc3n2)CCCCC4)nc1 | 50.4% |  | 61% | 33.4% | -2.36% (active) | 29.5% | 51% | 75.9% | 52.4%
5 | O=C(Nc1ccc(Nc2cc(Nc3ccccc3)ncn2)cc1)Nc1cc(C(F)(F)F)ccc1F | 94.7% | 61.9% | 68.6% | 69.8% | 49.3% | 24.5% | 48.1% | 84.4% | 64.4%
6 | CCCCCCCCCCCCCC1=NCCN1CCO | 95% | 93.5% | 58.9% | -68.9% (active) | 24.5% | 89% | 65.1% | 68.8% | -75% (active)
7 | CN1CCCCC1CCN1c2ccccc2Sc2ccc(Cl)cc21 (centres undefined) | 93.5% |  | 84.3% | 71.2% | 53.3% | 65.5% | 67.4% | 61.1% | 58.7%
8 | CCOC(=O)C(=Cc1ccccc1F)C(=O)OCC | 96.1% | 94% | 137% | 105% | 103% | 65.2% | 90.3% | 104% | 115%
9 | COCCCNc1nc(NC(=O)c2ccc(F)cc2C)cc(-c2cccnc2)n1 | 89.1% | 102% | 99.4% | 102% | 67% | 78.6% | 79.8% | 98.4% | 111%
10 | COc1cnc2c(c1)C(=O)c1c-2n(CCCN2CCNCC2)c(=O)c2cc([N+](=O)[O-])ccc12 | -59.4% (active) |  | -67.2% (active) | -42.3% (active) | 22.8% | -48.2% (active) | -87.2% (active) | -85.8% (active) | 14.4%
11 | CCCCCC(=O)N(CCCC)CCCC | 99.7% | 89.4% | 104% | 110% | 91.7% | 97.6% | 100% | 104% | 125%
12 | C[C@@H]1CC[C@@H]2[C@@H]1[C@H](OC(=O)/C=C/c1ccccc1)[C@]1(c3ccccc3)C[C@@H](OC(=O)CO)[C@@]2(C)O1 | 88.8% | 88% | 101% | 92% | 78.8% | 88.5% | 80.2% | 98% | 107%
13 | COc1ccc(-c2c(C)noc2-c2ccc(O)cc2O)cc1 | 101% |  | 118% | 54.3% | 104% | 69.5% | 75.3% | 97.9% | 121%
14 | CCOC(=O)CC(C)=N | 106% | 121% | 107% | 109% | 99.4% | 92% | 101% | 103% | 108%
15 | O=C1CC(c2nc3ccccc3s2)CN1C1CCCCC1 (centres undefined) | 94.6% | 91.2% | 93.2% | 105% | 84.9% | 92.7% | 98.9% | 109% | 101%
16 | O=C(CN1CCN(c2cc3c(cc2F)c(=O)c(C(=O)N/N=C/c2ccccc2)cn3C2CC2)CC1)N/N=C\c1ccccc1 | 81.3% | 85.4% | 109% | 66.3% | 76% | 76.5% | 69.9% | 90.4% | 99.6%
17 | CC(=O)/C(=C/c1cccc(Cl)c1)C(=O)c1ccccc1 | 84.1% | 100% | 95.7% | 102% | 88.7% | 56.6% | 82.6% | 93.2% | 107%
18 | Cn1c2ccccc2c2c3c(c4c5ccccc5[nH]c4c21)C(=O)N(N)C3=O | 53.4% | 85.1% | 44.3% | 17.5% | 80% | 50.2% | 66.4% |  | 56.8%
19 | COc1ccc(CCN2CCCn3c2nc2ccccc2c3=O)cc1 | 37.3% | 45.4% | 48.1% | 10.7% | 46.5% | 12.2% | 28.6% |  | -10.2% (active)
20 | COc1cc(-c2cnc3nonc3n2)c(OC)c2c1OCO2 |  | 90.9% | 101% | 102% | 97.9% | 78.7% | 94.1% | 104% | 113%
21 | COCCOC(=O)C1=C(C)NC(=S)NC1c1ccc2c(c1)OCO2 (centres undefined) | 90.2% | 101% | 98% | 112% | 108% | 94.3% | 101% | 107% | 117%
22 | COc1cccc(-c2cn3c(ccc4ccccc43)n2)c1 |  | 56.4% | 25.8% | 17.8% | 64.2% | 15.9% | 55% | 44.4% | 11.4%
23 | C(=N\Nc1nnn(Cc2ccccc2)n1)/c1ccccc1 |  | 86% | 67.3% | 17.4% | 87.2% | 29.2% | 33.6% | 63.6% | 36.9%
24 | COc1ccc2nc3cc(Cl)ccc3c(N3CCN(c4ccnc(N5CCN(C)CC5)n4)CC3)c2c1 | 90.2% | 94.2% | 73.4% | 64.7% | 59.6% | -60.4% (active) | 83.4% | 78.9% | -45.3% (active)
25 | CN1CCN(Cc2ccc(NC(=O)c3[nH]ncc3Nc3ccnc4ccsc34)cc2)CC1 | 5.11% (active) | 20% | 40.4% | 8.74% (active) | 76.2% | 47.2% | 24.1% |  | 18.9%
26 | COC1/C=C\OC2(C)Oc3c(C)c(O)c4c(O)c(c(CN(C)CCO)c(O)c4c3C2=O)NC(=O)/C(C)=C\C=C/C(C)C(O)C(C)C(O)C(C)C(OC(C)=O)C1C (centres undefined) | 104% | 97.8% | 89.7% | 103% | 115% | 87.8% | 116% | 95.9% | 108%
27 | O=C(/C=C/c1cccc(Br)c1)c1ccccc1 | 92.8% | 97.7% | 70% | 104% | 79% | 64.1% | 72.7% | 72.3% | 99.7%
28 | C=CC[N+]1(CC)CCN=C1CCCCCCCCCCCCCCCCC (centres undefined) | -50% (active) | 27.8% | -95% (active) | -100% (active) | -57.6% (active) | -85.2% (active) | -92.9% (active) | -98.4% (active) | -100% (active)
29 | COc1cc(-c2nc3ccccc3s2)ccc1NC(=O)COc1ccc(Cl)cc1 | 60% | 71% | 29.1% | 13.4% | 8.1% (active) | 38.6% | 49.2% | 16.8% | 52.8%
30 | CCCCCCCCOC(=O)CC[C@@H](C)[C@H]1CC[C@H]2[C@@H]3[C@H](OC(=O)CCN)C[C@@H]4C[C@H](OC(=O)CCN)CC[C@]4(C)[C@H]3C[C@H](OC(=O)CCN)[C@]12C | 89.8% | 71.4% | 37.7% | 73.7% | 40.7% | 10.8% | 81.3% | 99.1% | 66.4%
